# Assay results: PubChem BioAssay AID1159580 (chemical genetic matrix, 2015)
# Out of some 5,500 compounds screened, about 2,000 (36%) were called active. About 18% were inconclusive and are not listed. This is one part of the list. Unmarked numbers belong to inactive results. Cut-off read from the data, not from the text of the source: active = normalized growth mostly below about 0.91 (no sharp cut-off); inconclusive = no clear call, values can overlap the other calls; inactive = mostly above about 0.92.
# Assay: chemical genetic growth profiling, strain panel (AID 1159580);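 note: tested at 20 µM; growth read once vehicle control cultures reached saturation at 30 °C; 1 = growth at the plate median or of vehicle wells; lower values mean less growth of the strain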
# Conditions: growth OD
structure (smiles),measurement,setting,value
C[C@@H]1CC[C@H]2[C@@H](C)C(=O)O[C@@H]3O[C@@]4(C)CC[C@@H]1[C@]32OO4,normalized growth,"S. cerevisiae deletion strains, locus YKL009W, strain mrt4, stronger effect = lower value",0.986
same,normalized growth,"S. cerevisiae deletion strains, locus YKL068W, stronger effect = lower value",0.914 (active)
same,normalized growth,"S. cerevisiae deletion strains, locus YKL085W, strain MDH1 (second series), stronger effect = lower value",0.906 (active)
same,normalized growth,"S. cerevisiae deletion strains, locus YKL085W, strain MDH1, stronger effect = lower value",0.906 (active)
same,normalized growth,"S. cerevisiae deletion strains, locus YKL160W, strain elf1, stronger effect = lower value",0.874 (active)
same,normalized growth,"S. cerevisiae deletion strains, locus YKL190W, strain CNB1, stronger effect = lower value",0.856 (active)
same,normalized growth,"S. cerevisiae deletion strains, locus YKR001C, strain vps1, stronger effect = lower value",0.692 (active)
same,normalized growth,"S. cerevisiae deletion strains, locus YKR026C, strain gcn3, stronger effect = lower value",0.953
same,normalized growth,"S. cerevisiae deletion strains, locus YKR091W, strain srl3, stronger effect = lower value",0.949
same,normalized growth,"S. cerevisiae deletion strains, locus YLL001W, strain dnm1, stronger effect = lower value",0.824 (active)
same,normalized growth,"S. cerevisiae deletion strains, locus YLL026W, stronger effect = lower value",0.876 (active)
same,normalized growth,"S. cerevisiae deletion strains, locus YLL041C, strain sdh2, stronger effect = lower value",0.946
same,normalized growth,"S. cerevisiae deletion strains, locus YLR027C, strain aat2, stronger effect = lower value",0.865 (active)
same,normalized growth,"S. cerevisiae deletion strains, locus YLR039C, strain RIC1, stronger effect = lower value",0.353 (active)
same,normalized growth,"S. cerevisiae deletion strains, locus YLR058C, strain SHM2, stronger effect = lower value",0.852 (active)
same,normalized growth,"S. cerevisiae deletion strains, locus YLR102C, strain apc9, stronger effect = lower value",0.94
same,normalized growth,"S. cerevisiae deletion strains, locus YLR113W, strain HOG1, stronger effect = lower value",0.698 (active)
same,normalized growth,"S. cerevisiae deletion strains, locus YLR221C, strain rsa3, stronger effect = lower value",0.812 (active)
same,normalized growth,"S. cerevisiae deletion strains, locus YLR258W, strain gsy2, stronger effect = lower value",0.918
same,normalized growth,"S. cerevisiae deletion strains, locus YLR262C, strain YPT6 (second series), stronger effect = lower value",0.375 (active)
same,normalized growth,"S. cerevisiae deletion strains, locus YLR262C, strain YPT6, stronger effect = lower value",0.364 (active)
same,normalized growth,"S. cerevisiae deletion strains, locus YLR268W, strain sec22, stronger effect = lower value",0.822 (active)
same,normalized growth,"S. cerevisiae deletion strains, locus YLR320W, strain mms22, stronger effect = lower value",0.674 (active)
same,normalized growth,"S. cerevisiae deletion strains, locus YLR330W, strain CHS5, stronger effect = lower value",0.879 (active)
same,normalized growth,"S. cerevisiae deletion strains, locus YLR342W, strain FKS1 (second series), stronger effect = lower value",0.82
same,normalized growth,"S. cerevisiae deletion strains, locus YLR342W, strain FKS1, stronger effect = lower value",0.885 (active)
same,normalized growth,"S. cerevisiae deletion strains, locus YLR357W, strain rsc2, stronger effect = lower value",1.02
same,normalized growth,"S. cerevisiae deletion strains, locus YLR370C, strain arc18, stronger effect = lower value",0.897 (active)
same,normalized growth,"S. cerevisiae deletion strains, locus YLR371W, strain rom2, stronger effect = lower value",0.929
same,normalized growth,"S. cerevisiae deletion strains, locus YLR384C, strain iki3, stronger effect = lower value",0.949
same,normalized growth,"S. cerevisiae deletion strains, locus YLR418C, strain cdc73, stronger effect = lower value",0.614 (active)
same,normalized growth,"S. cerevisiae deletion strains, locus YML016C, strain PPZ1, stronger effect = lower value",0.915 (active)
same,normalized growth,"S. cerevisiae deletion strains, locus YML032C, strain rad52, stronger effect = lower value",0.798 (active)
same,normalized growth,"S. cerevisiae deletion strains, locus YML120C, strain ndi1, stronger effect = lower value",0.839 (active)
same,normalized growth,"S. cerevisiae deletion strains, locus YML124C, strain tub3, stronger effect = lower value",0.936
same,normalized growth,"S. cerevisiae deletion strains, locus YMR058W, strain fet3, stronger effect = lower value",0.742 (active)
same,normalized growth,"S. cerevisiae deletion strains, locus YMR078C, strain ctf18, stronger effect = lower value",0.882 (active)
same,normalized growth,"S. cerevisiae deletion strains, locus YMR125W, strain sto1, stronger effect = lower value",0.925
same,normalized growth,"S. cerevisiae deletion strains, locus YMR129W, stronger effect = lower value",0.899 (active)
same,normalized growth,"S. cerevisiae deletion strains, locus YMR205C, strain PFK2, stronger effect = lower value",0.779 (active)
same,normalized growth,"S. cerevisiae deletion strains, locus YMR223W, strain ubp8, stronger effect = lower value",0.878 (active)
same,normalized growth,"S. cerevisiae deletion strains, locus YMR231W, strain pep5, stronger effect = lower value",0.928 (active)
same,normalized growth,"S. cerevisiae deletion strains, locus YMR263W, strain SAP30, stronger effect = lower value",0.81 (active)
same,normalized growth,"S. cerevisiae deletion strains, locus YMR307W, strain GAS1, stronger effect = lower value",0.651
same,normalized growth,"S. cerevisiae deletion strains, locus YNL067W, strain RPL9B, stronger effect = lower value",0.86 (active)
same,normalized growth,"S. cerevisiae deletion strains, locus YNL071W, strain lat1, stronger effect = lower value",0.705 (active)
same,normalized growth,"S. cerevisiae deletion strains, locus YNL128W, strain TEP1, stronger effect = lower value",0.757 (active)
same,normalized growth,"S. cerevisiae deletion strains, locus YNL153C, strain GIM3, stronger effect = lower value",0.811 (active)
same,normalized growth,"S. cerevisiae deletion strains, locus YNL183C, strain NPR1, stronger effect = lower value",0.748 (active)
same,normalized growth,"S. cerevisiae deletion strains, locus YNL209W, strain ssb2, stronger effect = lower value",0.867 (active)
same,normalized growth,"S. cerevisiae deletion strains, locus YNL233W, strain BNI4, stronger effect = lower value",0.81 (active)
same,normalized growth,"S. cerevisiae deletion strains, locus YNL248C, strain rpa49, stronger effect = lower value",0.902
same,normalized growth,"S. cerevisiae deletion strains, locus YNL250W, strain rad50, stronger effect = lower value",0.87 (active)
same,normalized growth,"S. cerevisiae deletion strains, locus YNL271C, strain bni1, stronger effect = lower value",0.883 (active)
same,normalized growth,"S. cerevisiae deletion strains, locus YNL298W, strain CLA4, stronger effect = lower value",0.861 (active)
same,normalized growth,"S. cerevisiae deletion strains, locus YNL307C, strain MCK1, stronger effect = lower value",0.754 (active)
same,normalized growth,"S. cerevisiae deletion strains, locus YNL322C, strain KRE1 (second series), stronger effect = lower value",0.904 (active)
same,normalized growth,"S. cerevisiae deletion strains, locus YNL322C, strain KRE1, stronger effect = lower value",0.857 (active)
same,normalized growth,"S. cerevisiae deletion strains, locus YNR049C, strain mso1, stronger effect = lower value",0.94
same,normalized growth,"S. cerevisiae deletion strains, locus YNR052C, strain pop2, stronger effect = lower value",0.842 (active)
same,normalized growth,"S. cerevisiae deletion strains, locus YOL006C, strain TOP1, stronger effect = lower value",0.605
same,normalized growth,"S. cerevisiae deletion strains, locus YOL012C, strain htz1",0.461
same,normalized growth,"S. cerevisiae deletion strains, locus YOL147C, strain pex11, stronger effect = lower value",0.869 (active)
same,normalized growth,"S. cerevisiae deletion strains, locus YOR001W, strain rrp6, stronger effect = lower value",0.855 (active)
same,normalized growth,"S. cerevisiae deletion strains, locus YOR061W, strain CKA2, stronger effect = lower value",0.92
same,normalized growth,"S. cerevisiae deletion strains, locus YOR069W, strain VPS5, stronger effect = lower value",0.911 (active)
same,normalized growth,"S. cerevisiae deletion strains, locus YOR070C, strain gyp1, stronger effect = lower value",0.814 (active)
same,normalized growth,"S. cerevisiae deletion strains, locus YOR080W, strain dia2, stronger effect = lower value",0.926
same,normalized growth,"S. cerevisiae deletion strains, locus YOR083W, strain WHI5, stronger effect = lower value",0.822 (active)
same,normalized growth,"S. cerevisiae deletion strains, locus YOR106W, strain vam3, stronger effect = lower value",0.784 (active)
same,normalized growth,"S. cerevisiae deletion strains, locus YOR136W, strain idh2, stronger effect = lower value",0.93
same,normalized growth,"S. cerevisiae deletion strains, locus YOR144C, strain elg1, stronger effect = lower value",0.927 (active)
same,normalized growth,"S. cerevisiae deletion strains, locus YOR184W, strain ser1, stronger effect = lower value",0.705 (active)
same,normalized growth,"S. cerevisiae deletion strains, locus YOR231W, strain MKK1, stronger effect = lower value",0.745 (active)
same,normalized growth,"S. cerevisiae deletion strains, locus YOR265W, strain rbl2, stronger effect = lower value",0.913 (active)
same,normalized growth,"S. cerevisiae deletion strains, locus YOR270C, strain vph1, stronger effect = lower value",0.633 (active)
same,normalized growth,"S. cerevisiae deletion strains, locus YOR290C, strain snf2, stronger effect = lower value",0.847 (active)
same,normalized growth,"S. cerevisiae deletion strains, locus YOR316C, strain cot1, stronger effect = lower value",0.94
same,normalized growth,"S. cerevisiae deletion strains, locus YPL051W, strain arl3, stronger effect = lower value",0.818 (active)
same,normalized growth,"S. cerevisiae deletion strains, locus YPL078C, strain atp4, stronger effect = lower value",0.796 (active)
same,normalized growth,"S. cerevisiae deletion strains, locus YPL106C, strain sse1, stronger effect = lower value",0.894
same,normalized growth,"S. cerevisiae deletion strains, locus YPL240C, strain hsp82, stronger effect = lower value",0.949
same,normalized growth,"S. cerevisiae deletion strains, locus YPL241C, strain CIN2, stronger effect = lower value",0.924 (active)
same,normalized growth,"S. cerevisiae deletion strains, locus YPL256C, strain CLN2, stronger effect = lower value",0.704 (active)
same,normalized growth,"S. cerevisiae deletion strains, locus YPR119W, strain clb2, stronger effect = lower value",0.927 (active)
same,normalized growth,"S. cerevisiae deletion strains, locus YPR141C, strain kar3, stronger effect = lower value",0.907 (active)
same,normalized growth,"S. cerevisiae deletion strains, locus YPR163C, strain tif3, stronger effect = lower value",0.958
same,normalized growth,"S. cerevisiae deletion strains, locus YPR167C, strain met16, stronger effect = lower value",0.909 (active)
same,normalized growth,"S. cerevisiae deletion strains, strain wtn01, stronger effect = lower value",0.818 (active)
same,normalized growth,"S. cerevisiae strains, strain wild type, stronger effect = lower value",0.852 (active)
